Screens: PubChem, National Center for Advancing Translational Sciences (NCATS)
TDP1 block: TDP1 (human) enzyme inhibition; Q9NUW8; 350,000 compounds, 0.28% hits; recombinant TDP1, AlphaScreen DNA substrate cleavage; Potency, µM (titrated, usually from 130 µM), for the others: top-dose activity change, negative = inhibition, usual class: inhibitors; also: % is scaled to controls: 0 for no effect and ±100 for the full control effect; nearly all actives have a fitted effect of over 40% in size
Target sequence (Q9NUW8 whole entry, looked up): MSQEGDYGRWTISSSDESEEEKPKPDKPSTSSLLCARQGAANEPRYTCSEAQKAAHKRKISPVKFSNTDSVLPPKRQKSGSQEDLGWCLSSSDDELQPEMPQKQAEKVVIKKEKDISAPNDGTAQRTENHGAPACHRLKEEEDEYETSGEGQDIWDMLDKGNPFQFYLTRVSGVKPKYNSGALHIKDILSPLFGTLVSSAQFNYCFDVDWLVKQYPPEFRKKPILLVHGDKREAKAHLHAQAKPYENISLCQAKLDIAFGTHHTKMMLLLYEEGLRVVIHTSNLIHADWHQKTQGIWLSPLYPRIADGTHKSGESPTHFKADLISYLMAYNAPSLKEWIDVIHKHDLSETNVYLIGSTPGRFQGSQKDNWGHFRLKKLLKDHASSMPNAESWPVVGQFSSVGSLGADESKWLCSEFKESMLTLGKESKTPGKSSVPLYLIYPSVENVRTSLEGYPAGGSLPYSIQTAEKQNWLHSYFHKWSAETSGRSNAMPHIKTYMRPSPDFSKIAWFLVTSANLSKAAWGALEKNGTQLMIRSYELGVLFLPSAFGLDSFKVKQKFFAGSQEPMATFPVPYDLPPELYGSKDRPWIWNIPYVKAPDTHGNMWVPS
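Enzyme-compound mixtures sat 15 min at room temperature, followed by a 5 min reaction with 15 nM final substrate and 10 min with AlphaScreen beads. Recombinant human Tdp1 was used at 1 nM final.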
ClpP mod: qHTS Assay for Activators of ClpP | purified B. subtilis ClpP, FRET peptide cleavage, 20 min | Potency, µM (titrated, usually from 57.5 µM), for the others: at the highest dose activity change, negative = active | 340,000 compounds, 1.9% hits | AID 651965, 2013; active = well fitted falling curve with a large enough effect; inconclusive = small, poorly fitted or top-dose-only effect; inactive = no such curve, though single readings can be large or run the other way; also: the source files actives as falling curves though it sought activators and does not explain the sign; nearly all actives have a fitted effect of over 65% in size
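Buffer: 100 mM Tris/HCl pH8, 100 mM KCl, 0.05% low protease BSA, 2.5% glycerol, 0.01% Tween-20. ClpP 10 microg/mL final; 20 min RT; delta FRET normalized to ADEP and DMSO controls.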
TDP1 cell CPT: DT40-hTDP1 cell growth loss with CPT; Potency, µM (series often up to 46.2 µM), for inactives: at the top dose activity change, negative = growth inhibition, hits mostly inhibitors; chicken DT40 Tdp1-/-;hTDP1 cells + 20 nM CPT, ATP luminescence, 48 h; 420,000 compounds, 12% hits; also: % is scaled to controls: 0 for no effect and ±100 for the full control effect; nearly all actives have a fitted effect of over 55% in size
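Chicken DT40 Tdp1-/- cells complemented with human TDP1, 400 cells/well, exposed to compounds plus 20 nM camptothecin for at least 48 h at 37 C; viability read as ATP content by CellTiter-Glo luminescence.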
TDP1 cell noCPT: qHTS for Inhibitors of human tyrosyl-DNA phosphodiesterase 1 (TDP1): qHTS in cells in absence of CPT. Potency, µM (titrated, usually from 46.2 µM), for inactives: at the top dose activity change, negative = growth inhibition, hits mostly inhibitors. AID 686978, 2013. DT40 Tdp1-/- hTDP1 cells, no CPT, ATP luminescence, 48 h. 420,000 compounds, 15% hits; also: % is scaled to controls: 0 for no effect and ±100 for the full control effect; nearly all actives have a fitted effect of over 55% in size
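Seeded 400 DT40-hTDP1 cells/well (vehicle DMSO, no 20 nM CPT); pinned compounds; ≥48 hr at 37 °C; CellTiter-Glo luminescence as viability measure.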
* = called active by the depositor; ? = inconclusive; / = not tested or not shown; [ ] = another dose, or the depositor's remark. Only some compounds are listed: those with a hit (about 17% of all), similar ones and a draw of the others. Unless noted, calls follow the shape of the dose curve; as a rule, active = well fitted curve in the direction sought with a large enough effect; inconclusive = small, poorly fitted or top-dose-only effect, or another doubt; inactive = no such curve, though single readings can be large; an effect the other way counts as inactive or inconclusive. Potency is read from the fitted curve at half-maximal effect.

SMILES	TDP1 block	ClpP mod	TDP1 cell CPT	TDP1 cell noCPT
CCN(CC(=O)Nc1ccc(S(=O)(=O)N2CCCCC2)cc1)Cc1ccccc1	9.9%	-4.2%	11.6µM*	?
O=C(c1cccn1-c1nnc(N2CCCCC2)s1)N1CCN(c2ccccc2)CC1	2.6%	-3.8%	?	?
COC(=O)c1ccccc1NC(=O)Cn1c(=O)n(-c2ccc(C)cc2)c(=O)c2ccccc21	-1.8%	-23.3%	0.82µM*	0.92µM*
CSCCC(NS(=O)(=O)c1ccccc1F)C(=O)N1CCCCCC1 (configuration not stated)	/	-1.7%	-15.6%	14.2%
CCCCN(CCCC)CCCNC(=O)C1CC(c2ccc(C(F)(F)F)cc2)=NO1 (configuration not stated)	5.9%	0.2%	?	?
c1ccc(-c2nc3ccccc3[nH]2)nc1	0.0%	?	?	16.4µM*
CCN(CC)C(=O)Cn1cc(/C=C(\C#N)C(=O)N2CCN(c3ccccc3)CC2)c2ccccc21	4.8%	-0.6%	20.6µM*	?
CC12COC3(C(N)=O)CC1CCC32C (configuration not stated)	3.2%	1.4%	7.0%	24.0%
O=S(=O)(c1ccc(S(=O)(=O)N(Cc2ccccc2)Cc2ccco2)cc1)N1CCCC1	/	1.5%	14.6µM*	?
CC1=C(c2ccccc2)[N+](=O)C2(CCCC2)N1[O-]	5.1%	-2.8%	-20.2%	7.3%
O=C(NCc1cccnc1)c1cc(C2CCCCN2C(=O)c2ccc(Cl)cc2)on1 (configuration not stated)	/	1.1%	-19.1%	-27.9%
CCn1c(CN2CCC(C)CC2)nc2cc(NC(=O)COc3ccc([N+](=O)[O-])cc3)ccc21	2.6%	-0.9%	-20.2%	-19.0%
Cc1ccc2sc(-c3ccc(NC(=O)c4cc(-n5cnnc5)ccc4Cl)cc3)nc2c1	7.4%	?	13µM*	9.2µM*
O=c1c(O)cc(C2Oc3cc(O)cc(O)c3CC2O)cc2c(C3Oc4cc(O)cc(O)c4CC3O)cc(O)c(O)c12 (configuration not stated)	/	/	4.61µM*	3.26µM*
CC(C)c1ccc(C(=O)N2CCCC(c3cc(C(=O)Nc4ccc5c(c4)OCO5)no3)C2)cc1 (configuration not stated)	/	-1.0%	?	20.6µM*
COc1ccc(-c2cn3nc(SCC(=O)Nc4cc(C)cc(C)c4)ccc3n2)cc1	0.0%	?	?	20.6µM*
COc1ccc(CN2CCCC(C(=O)N3CCCC3)C2)c(OC)c1OC (configuration not stated)	/	0.3%	-29.6%	-7.1%
N#Cc1ccc(OCc2nnc(SCC(=O)c3ccccc3)n2-c2ccccc2)cc1	0.0%	-2.0%	23.1µM*	?
CC(OC(=O)c1ccccn1)C(=O)Nc1nc(-c2ccc(F)c(F)c2)cs1 (configuration not stated)	0.2%	/	25.9µM*	23.1µM*
COc1cc(Cl)c(NS(=O)(=O)c2ccc(-c3ccc(=O)[nH]n3)o2)c(OC)c1	-13.6%	-1.6%	-2.3%	25.8%
Cc1cc(NS(=O)(=O)c2ccc(NC(=O)Cc3ccccc3)cc2)nc(C)n1	14.1%	/	5.8%	-9.3%
CNS(=O)(=O)c1ccc2nc(NC(=O)c3ccc(N4C(=O)CCC4=O)cc3)sc2c1	10.4%	5.8%	?	20.6µM*
CN(C)C(CNc1ncnc2sc3c(c12)CCCCC3)c1ccco1 (configuration not stated)	3.7%	/	?	18.4µM*
COCCCN1C(=O)C(CC(=O)NCCN2CCOCC2)CC(C(=O)N(C)C)=C1C (configuration not stated)	/	0.6%	7.3%	-10.5%
COc1ccc(N2C(=O)C(CC(=O)Nc3ccc(Cl)cc3)N(Cc3ccc4c(c3)OCO4)C2=O)cc1 (configuration not stated)	6.4%	-1.5%	?	?
SMILES	TDP1 block	ClpP mod	TDP1 cell CPT	TDP1 cell noCPT
CCn1cc2nc(SCc3ccccc3)n(Cc3ccc(C)cc3)c(=O)c2n1	5.3%	-1.3%	16.4µM*	10.3µM*
COc1ccc(C(=O)Nc2cc3cc(Cl)ccc3oc2=O)cc1OC	-4.0%[12.3 µM]	-13.7%	5.8µM*	2.91µM*
C[C@@H]1CN(Cc2ccc3c(c2)CN(Cc2cccn2-c2ccccn2)CCO3)C[C@H](C)O1	/	/	-5.5%[9.04 µM]	-1.8%
O=C(C[n+]1c(Cl)cc(Cl)c2ccccc21)c1ccccc1	/	-0.7%	4.47µM*	6.31µM*
C[C@@H](NC(=O)c1nc[nH]c1C(=O)NCCCCCNC(=O)OC(C)(C)C)c1ccccc1	0.2%	3.6%	25.9µM*	?
CSCCC(NS(=O)(=O)c1ccc(Cl)cc1)C(=O)OCc1cccc(Cl)c1 (configuration not stated)	1.2%	1.1%	?	?
CCOc1ccc(Oc2c(/C=N/NC(N)=O)c(C)nn2-c2ccccc2)cc1	6.9%	/	-1.8%	?
CCCN1CCN(CC2=C(C(=O)OCC)C(c3ccc(OC(C)C)cc3)NC(=O)N2)CC1 (configuration not stated)	-2.3%	-1.0%	?	?
Cn1c(/C=N/Nc2nc3ccccc3[nH]2)nc2ccccc21	10.1%	/	?	29.1µM*
CCCCC(CC)CNC(=O)c1ccc2c(=O)n(CCOC)c(=O)[nH]c2c1 (configuration not stated)	2.9%	-16.6%	?	?
COc1ccc2cc(C3CC(c4ccco4)=NN3S(=O)(=O)c3ccccc3)c(Cl)nc2c1 (configuration not stated)	0.0%	-7.5%	?	14.6µM*
O=C(N/N=C(/CC(=O)c1cccs1)C(F)(F)F)c1ccc(O)cc1	6.7%	1.1%	21.6%	-25.4%
O=C(/C=C/c1ccccc1)OCC(=O)N1CCCC1	-0.3%	0.5%	1.5%	15.3%
Cc1ccc(S(=O)(=O)c2ccc(Oc3cccc(C)c3)cc2)cc1	/	-1.2%	?	20.6µM*
COc1ccc(C(c2nnnn2C(C)(C)C)N2CCN(c3nc4ccccc4s3)CC2)cc1 (configuration not stated)	4.1%	25.1µM*	7.2%	4.4%
CC1CN(S(=O)(=O)c2cccc(C(=O)Nc3ccccc3N3CCOCC3)c2)CC(C)O1 (configuration not stated)	-0.6%	-2.7%	?	?
Cc1cc(N2CCCC2)nc(SCC(=O)c2ccccc2)n1	4.9%	-4.2%	?	23.1µM*
COc1ccc(-c2cc(C(F)(F)F)nc(SCC(=O)NCc3cccs3)n2)cc1	3.2%	35.5µM*	?	?
CCC(=O)NCc1nc2ccccc2n1Cc1ccccc1	0.0%	-2.1%	?	-15.3%
COc1ccc(OC)c(NC(=O)CCCCCn2nnc3ccccc3c2=O)c1	/	-1.3%	?	?
O=C(CN1CCN(S(=O)(=O)c2ccc3c(c2)OCCCO3)CC1)N1CCc2ccccc21	/	-4.2%	?	?
COc1ccc(Nc2ncc3c(n2)CCN(Cc2cccc(F)c2F)C3)c(OC)c1	1.2%	-1.0%	25.9µM*	20.6µM*
COc1ccc(CCNC(=S)NC2CCN(Cc3ccccc3)CC2)cc1	6.9%	/	?	23.1µM*
CCCNC(=O)C1(C)CCCN(Cc2csc3ccccc23)C1 (configuration not stated)	/	1.0%	?	?
CC(=O)Nc1ccc(NC2=C/C(=N/S(=O)(=O)c3cccs3)c3ccccc3C2=O)cc1	5.8%	/	13µM*	10.3µM*
CCOC(=O)[C@]12CCC=C1N(Cc1ccc3c(c1)OCO3)C(=O)[C@H](CC(=O)NCc1ccc(C)o1)C2	/	-8.2%	?	23.1µM*
COc1cccc2[nH]c(C(=O)NN)c(N)c12	4.7%	0.5%	?	16.4µM*
COc1ccc(NC(=O)c2oc3ccccc3c2NC(=O)C23CC4CC(CC(C4)C2)C3)c(OC)c1	6.4%	?	-23.0%	23.1µM*
C/C=C(/C)C(=O)O[C@H]1CC(C)=CC(=O)[C@@]2(C)CC[C@@](O)(C(C)C)[C@H]12	10.9%	/	/	/
